# Source: the supplement of paper PMC7380943
# Tested on: CLZ3 (HCA2 human fibroblast dual HR-NHEJ reporter)
# Test: HR repair efficiency (tdTomato+ cells) relative to control (log10 fold); higher = more homologous recombination
# Settings: 5 µM; doxycycline 0.5 ug/mL
# 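Note: compound given one day before doxycycline, which switches on I-SceI endonuclease expression to create double-strand breaks within the integrated reporter.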
row,SMILES,HR repair efficiency (log10)
1,C[C@@H]1O[C@@H](O[C@@H]2[C@@H](O)[C@H](OCCc3ccc(O)c(O)c3)O[C@H](COC(=O)/C=C/c3ccc(O)c(O)c3)[C@H]2O)[C@H](O)[C@H](O)[C@H]1O [Isoacteoside],0.017
2,COc1cc2ccc(=O)oc2c(O[C@@H]2O[C@H](CO)[C@@H](O)[C@H](O)[C@H]2O)c1O [Fraxin;Fraxoside; Paviin],0.0876
3,C=C1C(=O)O[C@@H]2/C=C(\C)CC/C=C(\C)CC[C@@H]12 [Costunolide],0.07
4,C[C@@H]1O[C@@H](OC[C@H]2O[C@@H](Oc3cc(O)c4c(c3)O[C@H](c3ccc(O)c(O)c3)CC4=O)[C@H](O)[C@@H](O)[C@@H]2O)[C@H](O)[C@H](O)[C@H]1O [Eriocitrin],-0.0151
5,C=C(C)[C@@H]1CC[C@]2(C)CC[C@]3(C)[C@H](CC[C@@H]4[C@@]5(C)CC[C@H](O)C(C)(C)[C@@H]5CC[C@]43C)[C@@H]12 [Lupeol],0.06
6,OCc1ccccc1O[C@@H]1O[C@H](CO)[C@@H](O)[C@H](O)[C@H]1O [Salicoside],0.251
7,O=C(O)c1cc(O)c2c(c1)[C@H]([C@H]1c3cc(C(=O)O)cc(O)c3C(=O)c3c(O[C@@H]4O[C@H](CO)[C@@H](O)[C@H](O)[C@H]4O)cccc31)c1cccc(O[C@@H]3O[C@H](CO)[C@@H](O)[C@H](O)[C@H]3O)c1C2=O [Sennoside A],0.131
8,COc1ccc([C@@H]2CC(=O)c3c(O)cc(O[C@@H]4O[C@H](CO)[C@@H](O)[C@H](O)[C@H]4O[C@@H]4O[C@@H](C)[C@H](O)[C@@H](O)[C@H]4O)cc3O2)cc1O [Neohesperidin],-0.11
9,COc1ccc(-c2oc3cc(O)cc(O)c3c(=O)c2O)cc1 [Kaempferide],-0.167
10,C[C@H]1[C@H](OC(=O)CCC(=O)O)O[C@@H]2O[C@@]3(C)CC[C@H]4[C@H](C)CC[C@@H]1[C@@]24OO3 [Artesunate],-0.241
11,COc1ccc(-c2oc3c(CC=C(C)C)c(O[C@@H]4O[C@H](CO)[C@@H](O)[C@H](O)[C@H]4O)cc(O)c3c(=O)c2O[C@@H]2O[C@@H](C)[C@H](O)[C@@H](O)[C@H]2O[C@@H]2OC[C@@H](O)[C@H](O)[C@H]2O)cc1 [Epimedin B],-0.0516
12,O=C1Nc2ccccc2/C1=C1/Nc2ccccc2C1=O [Indirubin],-0.00679
